104 molecules from ChEMBL document CHEMBL1201862, “PubChem BioAssay data set” (2004) can be followed below.

About 2,100 (0.53%) of roughly 400,000 compounds were called active. About 14% were inconclusive and are not listed. How the calls were made is not given here. For the sample, actives were picked, then their nearest neighbours and some compounds at random.

Sequence of Ataxin-2 (Homo sapiens) (Q99700 whole entry): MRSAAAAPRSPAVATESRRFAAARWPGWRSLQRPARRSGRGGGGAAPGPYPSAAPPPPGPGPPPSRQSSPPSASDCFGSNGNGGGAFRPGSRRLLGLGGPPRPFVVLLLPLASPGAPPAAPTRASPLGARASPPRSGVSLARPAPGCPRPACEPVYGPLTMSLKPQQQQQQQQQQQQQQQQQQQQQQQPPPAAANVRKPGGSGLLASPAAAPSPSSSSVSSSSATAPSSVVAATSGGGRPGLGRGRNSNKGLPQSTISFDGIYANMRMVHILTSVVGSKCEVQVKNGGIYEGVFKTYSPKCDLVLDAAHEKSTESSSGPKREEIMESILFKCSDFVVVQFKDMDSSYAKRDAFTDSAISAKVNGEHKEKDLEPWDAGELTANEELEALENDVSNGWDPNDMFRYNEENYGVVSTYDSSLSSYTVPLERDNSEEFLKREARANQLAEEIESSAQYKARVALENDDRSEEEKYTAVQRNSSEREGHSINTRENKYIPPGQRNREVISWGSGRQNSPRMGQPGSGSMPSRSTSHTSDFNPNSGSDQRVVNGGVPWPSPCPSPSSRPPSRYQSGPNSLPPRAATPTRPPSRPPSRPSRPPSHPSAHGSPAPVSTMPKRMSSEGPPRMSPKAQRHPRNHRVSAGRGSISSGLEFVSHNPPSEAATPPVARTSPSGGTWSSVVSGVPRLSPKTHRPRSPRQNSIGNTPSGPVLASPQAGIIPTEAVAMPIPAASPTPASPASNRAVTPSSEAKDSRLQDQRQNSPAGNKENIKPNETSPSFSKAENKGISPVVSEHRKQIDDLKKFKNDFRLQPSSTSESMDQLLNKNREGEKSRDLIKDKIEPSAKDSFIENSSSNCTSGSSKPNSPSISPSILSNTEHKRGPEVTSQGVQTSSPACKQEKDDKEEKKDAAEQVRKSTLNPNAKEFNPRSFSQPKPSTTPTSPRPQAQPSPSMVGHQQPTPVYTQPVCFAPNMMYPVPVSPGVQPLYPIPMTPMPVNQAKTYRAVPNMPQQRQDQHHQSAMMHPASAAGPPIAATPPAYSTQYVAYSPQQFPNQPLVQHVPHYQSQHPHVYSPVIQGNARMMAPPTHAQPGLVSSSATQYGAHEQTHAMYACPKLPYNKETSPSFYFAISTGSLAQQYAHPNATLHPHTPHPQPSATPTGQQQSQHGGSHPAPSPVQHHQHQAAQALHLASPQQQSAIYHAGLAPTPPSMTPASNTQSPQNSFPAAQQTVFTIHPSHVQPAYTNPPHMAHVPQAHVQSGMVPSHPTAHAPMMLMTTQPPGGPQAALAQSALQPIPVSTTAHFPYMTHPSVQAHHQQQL

This assay concerns the target Ataxin-2 (Homo sapiens) (UniProt Q99700). The assay can be described thus: qHTS for Inhibitors of ATXN expression. In kind it is functional.
As for `Cc1ccc(C2C=C(c3ccc(Cl)cc3)Nc3nc(NC(=O)c4ccco4)nn32)cc1` (centres undefined), the Potency entry is “inactive”. As for `Cc1cc(-c2ccnc(-n3ncc(C(=O)NC(C)(C)CO)c3C3CC3)n2)c(C)s1`, the entry is “inactive”; as for `COCCCNc1c(O)nc2cccc3c2c1-c1ccccc1C3=O`, “inactive”. `CCOC(=O)Cc1csc(NC(=O)CN2CCN(c3ccccc3)CC2)n1`: the Potency result is “inactive”. As for `Fc1ccc(Br)cc1C1C=C(c2cccnc2)Nc2ncnn21` (centres undefined), the entry is “inactive”. As for `O=C(c1ccc(-n2c(SCc3cc(F)ccc3F)nc3ccccc3c2=O)cc1)N1CCOCC1`, the entry is “inactive”; as for `COc1cc(/C=C(/C#N)c2nc3ccccc3[nH]2)ccc1OCC(=O)Nc1ccccc1C`, “inactive”; as for `O=[N+]([O-])c1ccc(S(=O)(=O)NCCc2cn3ccccc3n2)cc1`, “inactive”. To `Cc1cc(C)c(S(=O)(=O)Nc2cccc(C(=O)O)c2)cc1S(=O)(=O)Nc1cccc(C(=O)O)c1` belongs “inactive”. Regarding `COc1ccc(NC(=O)c2sc3nc(N4CCOCC4)c4c(c3c2N)CCCC4)cc1`, the Potency entry is “inactive”. As for `CCCCN1CCc2c(c3ccccc3n2Cc2ccccc2)C1`, the figure is 28.2 µM (active); as for `CCOc1ccc(C(CC(=O)O)NC(=O)C(c2ccccc2)c2ccccc2)cc1OC` (centres undefined), “inactive”.

Consider `Cc1cc(O)c(C(=O)/C=C/c2ccc(Cl)cc2)c(=O)o1`, for which the Potency result was “inactive”. As for `COc1ccc(C(=O)/C=C/Sc2nc3ccccc3o2)cc1`, the figure is 39.8 µM (active); as for `COc1ccc2oc(=O)c(C(=O)N3CCN(C(=O)c4ccco4)CC3)cc2c1`, “inactive”.

On to `CC(=O)NC(=Nc1ccc(C)cc1Cl)Nc1nc(C)cc(C)n1`, for which the Potency entry was “inactive”. In the case of `Cc1ccc(Sc2ccc(NC(=O)CCl)cc2)c(C)c1`, the Potency is 39.8 µM (active). `CCOC(=O)c1cc2ccc(OC(=O)c3ccco3)cc2oc1=O`: the Potency entry was “inactive”.

For the molecule `Cc1ccc(O)c(Nc2c3ccccc3nc3ccccc23)c1`, the Potency entry is “inactive”. As for `COc1cc(Br)cc(/C=N/NC(=O)Cc2ccccc2)c1O`, the entry is “inactive”.

Consider `Nc1ccc(-c2nc(-c3ccccc3)nc3ccccc23)cc1`, for which the Potency result is “inactive”. `CCCN(CCC)CC(O)Cn1cc(/C=C/C(=O)c2ccc(Br)cc2)c2ccccc21` (centres undefined): the Potency result is “inactive”. To `O=C(N/N=C/c1cc([N+](=O)[O-])ccc1O)c1ccc2c(c1)OCCO2` belongs 50.1 µM (active); to `C#CCOc1c(Cl)cc(C2C3=C(CCCC3=O)N(CC(=O)O)C3=C2C(=O)CCC3)cc1OC`, “inactive”. `COc1cc(/C=C(\C#N)c2nc3cc(C)ccc3[nH]2)ccc1OC(C)C`: the Potency entry was “inactive”.

In the case of `C=CCNC(=O)/C(C#N)=C/c1c(N2CC(C)OC(C)C2)nc2ccccn2c1=O` (centres undefined), the Potency entry is “inactive”. As for `O=C1OCCN1C(=O)[C@H]1[C@H](c2ccc(Cl)cc2)C(c2cccc(Cl)c2)=NN1c1ccccc1`, the entry is “inactive”; as for `CCN(CC)S(=O)(=O)c1ccc(N2CCCC2)c(NS(=O)(=O)c2cccs2)c1`, “inactive”; as for `CCOc1cccc2sc(N(CCCN(C)C)C(=O)c3ccc(S(=O)(=O)N(C)Cc4ccccc4)cc3)nc12`, 39.8 µM (active). Take `Cn1c(=O)c2c(nc(Sc3ncnn3CC(=O)N3CCOCC3)n2C)n(C)c1=O`: the Potency result was “inactive”.

Take `COC(=O)c1ccc(NCc2c(O)ccc(O)c2Br)cc1Cl`: the Potency is 28.2 µM (active). To `Cn1c2ccccc2n2c(=O)cc(-c3ccccc3)c(C#N)c12` belongs “inactive”; to `O=C(Nc1nc2c(s1)CN(Cc1ccccc1)CC2)c1c(F)cccc1F`, “inactive”; to `C=CCC[C@@H](Cc1ccc(F)cc1)C(=O)OC[C@H](C)NC(=O)[C@H](CC=C)CC(=O)N(CCO)Cc1ccccc1`, 28.2 µM (active). In the case of `C=CCNC(S)=Nc1ccc(Br)cc1F`, the Potency result was “inactive”. To `CN(C)CCCNc1cc(C(C)(C)C)nc2c(-c3ccc(Cl)cc3)cnn12` belongs 39.8 µM (active); to `CCOC(=O)c1c(C)oc2c1c(/C=N/CCO)c(O)c1ccccc12`, “inactive”. As for `O=C(Nc1cccc(-c2cn3ccccc3n2)c1)c1cccc(Cl)c1`, the figure is 39.8 µM (active); as for `CCOC(=O)c1ccc(NC(=O)N2C3CCCC2CC(NC(C)=O)C3)cc1` (centres undefined), “inactive”; as for `CN(C)c1ccc(/C=C2\CCCc3c2nc2ccccc2c3C(=O)O)cc1`, “inactive”.

As for `Cc1cccc(NC(=O)C(C)Oc2ccc(C)nc2[N+](=O)[O-])c1` (centres undefined), the Potency entry is “inactive”.

For `CCCN(CCC)CCNC(=O)CCC(=O)Nc1ccc2nc(N3CCOCC3)cc(C)c2c1`, the Potency result is “inactive”.

As for `Cc1nc(-c2ccc([N+](=O)[O-])cc2)c(-c2ccccc2)o1`, the Potency entry is “inactive”. Regarding `Cc1nn(C(=O)CCCC(=O)NCc2ccccc2)c2ccccc12`, the Potency result was “inactive”.

Consider `COc1ccc(-c2csc(NC(C)c3nc4cc(Cl)c(Cl)cc4n3CCCO)n2)cc1` (centres undefined), for which the Potency is 39.8 µM (active). Consider `COc1cccc(/C=C2/SC(=S)N(CC(=O)NNC(=O)c3ccccc3OC)C2=O)c1`, for which the Potency entry is “inactive”. On to `CCOc1ccc2nc(NCCNS(=O)(=O)c3ccccc3)c(C#N)cc2c1`, for which the Potency result is “inactive”. As to `CC(=O)c1sc2nc(-c3ccc(C)cc3)c3c(c2c1N)CCCC3`, the Potency entry was “inactive”. As for `C=CC[C@@H](CC(=O)N(CCO)Cc1ccccc1)C(=O)N[C@H](COC(=O)[C@@H](CC=C)Cc1ccc(F)cc1)Cc1ccccc1`, the figure is 28.2 µM (active); as for `CC(C)Cn1c(SC(C)C(=O)NCC2CCCO2)nc2ccc(Cl)cc2c1=O` (centres undefined), “inactive”. As for `COCCCNC(=S)N/N=C/c1ccc(O)cc1O`, the Potency entry was “inactive”.

With `O=[N+]([O-])c1ccc(N/N=C/c2ccc(OCc3cccc4ccccc34)cc2)nc1`, the Potency entry was “inactive”. As for `COc1cc(N=Nc2cccc(S(N)(=O)=O)c2)c2ccccc2c1N`, the figure is 35.5 µM (active); as for `C=CCc1ccc(O)c(-c2ccc(O)c(CC=C)c2)c1`, 28.2 µM (active); as for `O=C(Cn1nnc(-c2ccccc2)n1)NCC(=O)Nc1ccc(F)c(F)c1F`, “inactive”.

Regarding `COc1ccc(C2CC(c3cccc(Br)c3)=NN2c2ccc(S(N)(=O)=O)cc2)cc1` (centres undefined), the Potency entry is “inactive”. Consider `CC1=CC(=O)C=C(C)C1=NOC(=O)/C=C\c1ccccc1`, for which the Potency result is “inactive”. On to `COc1ccc(-c2c(C#N)c(N)nc3sc(C(=O)c4ccccc4)c(N)c23)cc1`, for which the Potency entry was “inactive”.

`O=c1oc2ccccc2n1CCn1c2ccccc2c2nc3ccccc3nc21`: the Potency was 44.7 µM (active). As for `CC(C)(C)[S+]([O-])N1Cc2cc(C(=O)NCc3ccc(Oc4ccccc4)cc3)nc(-c3cccc(-c4cc5ccccc5o4)c3)c2[C@@H]1CCO` (some centres undefined), the figure is 39.8 µM (active). As for `Cc1ccc(Cn2c(=O)c3c(ncn3C)n(C)c2=O)cc1`, the entry is “inactive”; as for `CCNc1nc(C)c(CN(C(C)=O)c2ccccc2)nc1C#N`, “inactive”; as for `CCc1cccc(NC(=O)CCS(=O)(=O)c2ccc(Br)cc2)c1`, “inactive”.

As to `CCCCCCc1cc2cc(-c3nnc(-c4ccccc4)o3)c(=O)oc2cc1O`, the Potency result is “inactive”. Consider `Cc1ccc(C2N(C)C(=O)c3ccccc3N2C)cc1` (centres undefined), for which the Potency entry is “inactive”.

Turning to `O=C(CN1C(=O)COc2ccc(S(=O)(=O)NC3CCCC3)cc21)Nc1ccc(Cl)cc1`, the Potency is 44.7 µM (active).

With `O=C(Oc1cccc2cccnc12)c1cccc(N2C(=O)C3C4CCC(C4)C3C2=O)c1` (centres undefined), the Potency entry is “inactive”.

As to `Cc1cccc(NC(=O)c2nc[nH]c2C(=O)N[C@@H](C)c2ccccc2)c1`, the Potency is 28.2 µM (active). Consider `CCCc1nc2c(C)cc(Br)cn2c1Cc1ccc(C)cc1`, for which the Potency was 20 µM (active).

`CC(C)(C)c1ccc(C(O)c2nc(-c3ccccc3Cl)c[nH]2)cc1` (centres undefined): the Potency is 39.8 µM (active).

As for `CCc1ccc(C2=CC(c3cc(Br)ccc3F)n3ncnc3N2)cc1` (centres undefined), the Potency result is “inactive”. With `O=C1c2[nH]nc(-c3ccc(F)cc3)c2C(c2ccccc2F)N1c1ccccc1` (centres undefined), the Potency was 22.4 µM (active). As for `N=c1c(C(=O)NC2CCCC2)cc2c(=O)n3ccccc3nc2n1CCCN1CCOCC1`, the entry is “inactive”; as for `O=C(CSc1ccccn1)N1CCN(c2ncc(C(F)(F)F)cc2Cl)CC1`, “inactive”. Take `COc1ccc(Cl)cc1NC(=O)CN(c1cc(C)cc(C)c1)S(=O)(=O)c1c(C)n[nH]c1C`: the Potency is 35.5 µM (active).

Consider `CCOCCCn1c(=N)c(C(=O)NCc2ccccc2)cc2c(=O)n3ccccc3nc21`, for which the Potency entry was “inactive”. As for `O=C(O)c1ccc(Nc2c3ccccc3nc3ccccc23)cc1`, the entry is “inactive”; as for `Cc1c(CCC(=O)NCCCN2CCCC2=O)c(=O)oc2c(C)c(O)ccc12`, “inactive”; as for `CN(C)c1ccc(/C=N/NC(=O)c2nnn(-c3nonc3N)c2COc2ccc(F)cc2)cc1`, “inactive”.

For `CCOC(=O)C1CCN(C(=O)c2ccc(CNS(=O)(=O)c3ccc(OC)cc3)cc2)CC1`, the Potency result was “inactive”. As for `CCS(=O)(=O)N1Cc2ccccc2CC1C(=O)N(C)CC(=O)Nc1ccc(OC)cc1` (centres undefined), the Potency result is “inactive”. Regarding `CCOC(=O)c1cc2c(=O)n3ccccc3nc2n(CC2CCCO2)/c1=N\C(=O)c1ccccc1F` (centres undefined), the Potency entry is “inactive”.

In the case of `COC(=O)C1C2CC3c4[nH]c5cc(OC)ccc5c4CCN3CC2CC(OC2CCCCO2)C1OC` (centres undefined), the Potency entry was “inactive”. As for `CN1CCN(c2nc(-c3cccnc3)nc3scc(-c4ccccc4)c23)CC1`, the entry is “inactive”. For the molecule `CCC(C)n1c(=N)c(C(=O)NCc2ccccc2)cc2c(=O)n3cc(C)ccc3nc21` (centres undefined), the Potency entry was “inactive”. To `O=C1c2cccc3c(O)ccc(c23)C(=O)N1Cc1ccccc1` belongs “inactive”; to `CC(=O)Nc1ccc(S(=O)(=O)Nc2cccc3cccnc23)cc1`, “inactive”; to `CC(=O)N1CCc2c(sc3c2c(=O)n(-c2ccccc2Cl)c(=O)n3Cc2cccc(C)c2)C1`, 35.5 µM (active). As for `COc1ccc2sc(-c3ccc(N(C)C)cc3)c(C#CCO)c2c1`, the entry is “inactive”; as for `C/C(=N/NC(=O)c1sc(NS(=O)(=O)c2ccccc2)nc1C)c1sc(N)nc1C`, “inactive”; as for `COc1ccccc1OCc1nnc(SCC(=O)N2CCCCC2)o1`, “inactive”. To `Cc1ccc(NN2C(=O)C=C(c3ccc(Cl)cc3)C2=O)cc1` belongs 28.2 µM (active); to `Cc1ccc(C(C(=O)NCC2CCCO2)N(C(=O)c2snc(C(N)=O)c2N)c2ccccc2F)o1` (centres undefined), “inactive”. Regarding `CC(=O)Oc1c(-c2ccc(Br)o2)oc2ccccc2c1=O`, the Potency entry was “inactive”. As for `COCC1CCCN(Cc2cn(-c3ccccc3F)nc2-c2cc(C)sc2C)C1` (centres undefined), the entry is “inactive”. Regarding `COc1ccc(CCN(C(=O)/C=C/C(=O)O)C2CC(=O)N(c3ccccc3)C2=O)cc1` (centres undefined), the Potency result was “inactive”. Turning to `Oc1ccc2ccccc2c1N=Nc1ccccn1`, the Potency was 14.1 µM (active). As for `CCCCN(C(=O)NC(=O)C1=C(N2CCOCC2)/C(=C/c2ccccc2)CC1)S(C)(=O)=O`, the entry is “inactive”. Regarding `COC(=O)c1cc2c(ccn2C)n1C`, the Potency entry was “inactive”. As for `Cc1sc(NC(=O)c2ccco2)nc1-c1ccc2c(c1)CC(C)N2C(=O)C1CC1` (centres undefined), the figure is 28.2 µM (active); as for `CCCCCCc1cc2cc(C(=O)NC)c(=N)oc2cc1O`, “inactive”. As for `CC(NC(=O)C12CC3CC(CC(C3)C1)C2)C(=O)N/N=C/C1=C(N2CCOCC2)C(=C\c2ccccc2)/CC1` (centres undefined), the Potency result was “inactive”. With `COC(=O)C1CCN(C(=O)c2cc3c(=O)n4cccc(C)c4nc3n2Cc2ccccc2)CC1`, the Potency entry was “inactive”. To `Cn1c(SCc2ccccc2F)nc2ccccc2c1=O` belongs “inactive”.
